# B1: unnamed (peptide)
# chain: DKSRPPRPPPKPLHL
# Molecular target: AgAbp1
# Assay: SPOT peptide array binding signal intensity (averaged, normalized) (arbitrary units (background-subtracted, floor 0; scale differs between SH3 domains)); higher = stronger binding of the SH3 domain to the peptide
# In short: (§1)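 Cellulose membranes carried synthetic 15-mer peptides with cysteines swapped for serines. These were incubated overnight at 4°C with 10 μg/ml of GST-fused SH3 domains from four yeast species in TBS-based blocking buffer. Binding signal, detected with anti-GST antibody and quantified in Genespotter, is the normalized, background-subtracted spot intensity averaged over replicates, in arbitrary units specific to each domain.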
row,Binder,SPOT peptide array binding signal intensity
1,B1,1130

# Molecular target: AgBbc1
# Assay: as above
# In short: as §1
row,Binder,SPOT peptide array binding signal intensity
1,B1,193

# Molecular target: AgBem1-D1
# Assay: as above
# In short: as §1
row,Binder,SPOT peptide array binding signal intensity
1,B1,≤ 0

# Molecular target: AgBzz1-D1
# Assay: as above
# In short: as §1
row,Binder,SPOT peptide array binding signal intensity
1,B1,256

# Molecular target: AgBzz1-D2
# Assay: as above
# In short: as §1
row,Binder,SPOT peptide array binding signal intensity
1,B1,134

# Molecular target: AgCyk3
# Assay: as above
# In short: as §1
row,Binder,SPOT peptide array binding signal intensity
1,B1,≤ 0

# Molecular target: AgFus1
# Assay: as above
# In short: as §1
row,Binder,SPOT peptide array binding signal intensity
1,B1,0.5

# Molecular target: AgHof1
# Assay: as above
# In short: as §1
row,Binder,SPOT peptide array binding signal intensity
1,B1,14.2

# Molecular target: AgHse1
# Assay: as above
# In short: as §1
row,Binder,SPOT peptide array binding signal intensity
1,B1,≤ 0

# Molecular target: AgLsb1
# Assay: as above
# In short: as §1
row,Binder,SPOT peptide array binding signal intensity
1,B1,1.5

# Molecular target: AgLsb4
# Assay: as above
# In short: as §1
row,Binder,SPOT peptide array binding signal intensity
1,B1,15

# Molecular target: AgMyo5
# Assay: as above
# In short: as §1
row,Binder,SPOT peptide array binding signal intensity
1,B1,62.2

# Molecular target: AgNbp2
# Assay: as above
# In short: as §1
row,Binder,SPOT peptide array binding signal intensity
1,B1,62.5

# Molecular target: AgRvs167
# Assay: as above
# In short: as §1
row,Binder,SPOT peptide array binding signal intensity
1,B1,1.33

# Molecular target: AgSho1
# Assay: as above
# In short: as §1
row,Binder,SPOT peptide array binding signal intensity
1,B1,250

# Molecular target: AgSla1-D1-D2
# Assay: as above
# In short: as §1
row,Binder,SPOT peptide array binding signal intensity
1,B1,≤ 0

# Molecular target: AgSla1-D3
# Assay: as above
# In short: as §1
row,Binder,SPOT peptide array binding signal intensity
1,B1,9

# Molecular target: CaAbp1-D1
# Assay: as above
# In short: as §1
row,Binder,SPOT peptide array binding signal intensity
1,B1,782

# Molecular target: CaAbp1-D2
# Assay: as above
# In short: as §1
row,Binder,SPOT peptide array binding signal intensity
1,B1,1940

# Molecular target: CaBbc1
# Assay: as above
# In short: as §1
row,Binder,SPOT peptide array binding signal intensity
1,B1,334

# Molecular target: CaBem1-D1
# Assay: as above
# In short: as §1
row,Binder,SPOT peptide array binding signal intensity
1,B1,120

# Molecular target: CaBzz1-D1
# Assay: as above
# In short: as §1
row,Binder,SPOT peptide array binding signal intensity
1,B1,2800

# Molecular target: CaBzz1-D2
# Assay: as above
# In short: as §1
row,Binder,SPOT peptide array binding signal intensity
1,B1,578

# Molecular target: CaCyk3
# Assay: as above
# In short: as §1
row,Binder,SPOT peptide array binding signal intensity
1,B1,34.5

# Molecular target: CaFus1
# Assay: as above
# In short: as §1
row,Binder,SPOT peptide array binding signal intensity
1,B1,≤ 0

# Molecular target: CaHof1
# Assay: as above
# In short: as §1
row,Binder,SPOT peptide array binding signal intensity
1,B1,0.5

# Molecular target: CaHse1
# Assay: as above
# In short: as §1
row,Binder,SPOT peptide array binding signal intensity
1,B1,63.2

# Molecular target: CaLsb1
# Assay: as above
# In short: as §1
row,Binder,SPOT peptide array binding signal intensity
1,B1,≤ 0

# Molecular target: CaLsb4
# Assay: as above
# In short: as §1
row,Binder,SPOT peptide array binding signal intensity
1,B1,471

# Molecular target: CaMyo5
# Assay: as above
# In short: as §1
row,Binder,SPOT peptide array binding signal intensity
1,B1,0.5

# Molecular target: CaNbp2
# Assay: as above
# In short: as §1
row,Binder,SPOT peptide array binding signal intensity
1,B1,56

# Molecular target: CaRvs167
# Assay: as above
# In short: as §1
row,Binder,SPOT peptide array binding signal intensity
1,B1,5.33

# Molecular target: CaRvs167-3
# Assay: as above
# In short: as §1
row,Binder,SPOT peptide array binding signal intensity
1,B1,2

# Molecular target: CaSho1
# Assay: as above
# In short: as §1
row,Binder,SPOT peptide array binding signal intensity
1,B1,5.5

# Molecular target: CaSla1-D1-D2
# Assay: as above
# In short: as §1
row,Binder,SPOT peptide array binding signal intensity
1,B1,458

# Molecular target: CaSla1-D3
# Assay: as above
# In short: as §1
row,Binder,SPOT peptide array binding signal intensity
1,B1,14.2

# Molecular target: ScAbp1
# Assay: as above
# In short: as §1
row,Binder,SPOT peptide array binding signal intensity
1,B1,516

# Molecular target: ScBbc1
# Assay: as above
# In short: as §1
row,Binder,SPOT peptide array binding signal intensity
1,B1,14.5

# Molecular target: ScBem1-D1
# Assay: as above
# In short: as §1
row,Binder,SPOT peptide array binding signal intensity
1,B1,≤ 0

# Molecular target: ScBzz1-D1
# Assay: as above
# In short: as §1
row,Binder,SPOT peptide array binding signal intensity
1,B1,118

# Molecular target: ScBzz1-D2
# Assay: as above
# In short: as §1
row,Binder,SPOT peptide array binding signal intensity
1,B1,3

# Molecular target: ScCyk3
# Assay: as above
# In short: as §1
row,Binder,SPOT peptide array binding signal intensity
1,B1,≤ 0

# Molecular target: ScFus1
# Assay: as above
# In short: as §1
row,Binder,SPOT peptide array binding signal intensity
1,B1,≤ 0

# Molecular target: ScHof1
# Assay: as above
# In short: as §1
row,Binder,SPOT peptide array binding signal intensity
1,B1,0.5

# Molecular target: ScHse1
# Assay: as above
# In short: as §1
row,Binder,SPOT peptide array binding signal intensity
1,B1,≤ 0

# Molecular target: ScLsb1
# Assay: as above
# In short: as §1
row,Binder,SPOT peptide array binding signal intensity
1,B1,210

# Molecular target: ScLsb2
# Assay: as above
# In short: as §1
row,Binder,SPOT peptide array binding signal intensity
1,B1,≤ 0

# Molecular target: ScLsb3
# Assay: as above
# In short: as §1
row,Binder,SPOT peptide array binding signal intensity
1,B1,1660

# Molecular target: ScLsb4
# Assay: as above
# In short: as §1
row,Binder,SPOT peptide array binding signal intensity
1,B1,11

# Molecular target: ScMyo3
# Assay: as above
# In short: as §1
row,Binder,SPOT peptide array binding signal intensity
1,B1,170

# Molecular target: ScMyo5
# Assay: as above
# In short: as §1
row,Binder,SPOT peptide array binding signal intensity
1,B1,306

# Molecular target: ScNbp2
# Assay: as above
# In short: as §1
row,Binder,SPOT peptide array binding signal intensity
1,B1,244

# Molecular target: ScPex13
# Assay: as above
# In short: as §1
row,Binder,SPOT peptide array binding signal intensity
1,B1,669

# Molecular target: ScRvs167
# Assay: as above
# In short: as §1
row,Binder,SPOT peptide array binding signal intensity
1,B1,47.7

# Molecular target: ScSho1
# Assay: as above
# In short: as §1
row,Binder,SPOT peptide array binding signal intensity
1,B1,379

# Molecular target: ScSla1-D1-D2
# Assay: as above
# In short: as §1
row,Binder,SPOT peptide array binding signal intensity
1,B1,83

# Molecular target: ScSla1-D3
# Assay: as above
# In short: as §1
row,Binder,SPOT peptide array binding signal intensity
1,B1,≤ 0

# Molecular target: SpAbp1-D1
# Assay: as above
# In short: as §1
row,Binder,SPOT peptide array binding signal intensity
1,B1,1120

# Molecular target: SpBbc1
# Assay: as above
# In short: as §1
row,Binder,SPOT peptide array binding signal intensity
1,B1,≤ 0

# Molecular target: SpBzz1-D1
# Assay: as above
# In short: as §1
row,Binder,SPOT peptide array binding signal intensity
1,B1,684

# Molecular target: SpBzz1-D2
# Assay: as above
# In short: as §1
row,Binder,SPOT peptide array binding signal intensity
1,B1,1.5

# Molecular target: SpCyk3
# Assay: as above
# In short: as §1
row,Binder,SPOT peptide array binding signal intensity
1,B1,1

# Molecular target: SpHof1
# Assay: as above
# In short: as §1
row,Binder,SPOT peptide array binding signal intensity
1,B1,≤ 0

# Molecular target: SpHof1-2
# Assay: as above
# In short: as §1
row,Binder,SPOT peptide array binding signal intensity
1,B1,≤ 0

# Molecular target: SpHof1-3
# Assay: as above
# In short: as §1
row,Binder,SPOT peptide array binding signal intensity
1,B1,90.8

# Molecular target: SpHse1
# Assay: as above
# In short: as §1
row,Binder,SPOT peptide array binding signal intensity
1,B1,16.8

# Molecular target: SpLsb1
# Assay: as above
# In short: as §1
row,Binder,SPOT peptide array binding signal intensity
1,B1,362

# Molecular target: SpLsb4
# Assay: as above
# In short: as §1
row,Binder,SPOT peptide array binding signal intensity
1,B1,746

# Molecular target: SpMyo1
# Assay: as above
# In short: as §1
row,Binder,SPOT peptide array binding signal intensity
1,B1,466

# Molecular target: SpNbp2
# Assay: as above
# In short: as §1
row,Binder,SPOT peptide array binding signal intensity
1,B1,≤ 0

# Molecular target: SpPex13
# Assay: as above
# In short: as §1
row,Binder,SPOT peptide array binding signal intensity
1,B1,≤ 0

# Molecular target: SpRvs167
# Assay: as above
# In short: as §1
row,Binder,SPOT peptide array binding signal intensity
1,B1,276

# Molecular target: SpSla1-D1-D2
# Assay: as above
# In short: as §1
row,Binder,SPOT peptide array binding signal intensity
1,B1,≤ 0

# Molecular target: SpSla1-D3
# Assay: as above
# In short: as §1
row,Binder,SPOT peptide array binding signal intensity
1,B1,≤ 0
